TRPML1 agonist – qHTS for Agonists of the Human Mucolipin Transient Receptor Potential 1 (TRPML1). TRPML1-expressing cells, Ca2+ dye fluorescence, FDSS. Mucolipin-1 (Homo sapiens), Q9GZU1. activation, % (test concentration not listed). 410,000 compounds, 0.12% hits; in the data active = activation above about 50%; inconclusive = mostly about 30% to 49%; note: 0% is about no effect
Target sequence (Q9GZU1 whole entry, looked up): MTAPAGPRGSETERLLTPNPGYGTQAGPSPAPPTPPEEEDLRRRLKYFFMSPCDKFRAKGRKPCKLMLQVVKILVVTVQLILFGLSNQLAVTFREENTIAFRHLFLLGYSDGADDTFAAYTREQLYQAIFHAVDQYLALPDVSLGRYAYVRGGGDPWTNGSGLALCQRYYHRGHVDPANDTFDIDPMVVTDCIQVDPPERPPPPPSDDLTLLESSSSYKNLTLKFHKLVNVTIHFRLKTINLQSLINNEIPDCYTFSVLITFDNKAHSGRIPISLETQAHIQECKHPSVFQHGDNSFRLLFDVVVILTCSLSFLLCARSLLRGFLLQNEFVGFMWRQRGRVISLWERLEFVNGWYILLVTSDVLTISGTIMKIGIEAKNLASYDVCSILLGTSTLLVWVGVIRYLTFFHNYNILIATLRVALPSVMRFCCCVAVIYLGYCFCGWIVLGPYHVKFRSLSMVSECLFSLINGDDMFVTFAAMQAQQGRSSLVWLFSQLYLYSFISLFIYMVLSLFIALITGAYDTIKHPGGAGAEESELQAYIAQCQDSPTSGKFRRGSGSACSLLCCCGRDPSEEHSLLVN
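Agonist activity was taken from a 110 s kinetic Ca2+ dye read on the FDSS after pinning compounds onto TRPML1-DL cells. The cells were seeded at 1,500/well with Tet inducer, incubated about 16 h, then dye-loaded at room temperature.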
TRPML1 blocker – qHTS for Inhibitors of the Human Mucolipin Transient Receptor Potential 1 (TRPML1). Mucolipin-1 (Homo sapiens), Q9GZU1. TRPML1-inducible cells, Ca2+ dye fluorescence, FDSS; hits give low values; inhibition of EC80 agonist-evoked calcium signal. activity change, negative = inhibition, % (test concentration not listed). 390,000 compounds, 0.02% hits. AID 624415, 2012; in the data active = activity change below about -50%; inconclusive = between about -30% and that limit;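 note: stimulus is agonist 54-4 at its EC80 concentration; % is set by controls: 0 for no effect and ±100 for the full control effect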
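Tet-induced TRPML1-DL cells loaded with Ca8 no-wash calcium dye were read kinetically on FDSS. Compound addition was followed by EC80 agonist 54-4 (4 uM final); inhibition was read over 110 s.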
TRHR ag – qHTS for Small Molecule Agonists and Allosteric Enhancers of Human TRH Receptor: Primary Screen for Agonists. Thyrotropin-releasing hormone receptor (Homo sapiens), P34981. TRHR cells, calcium flux fluo-8, FDSS agonist mode. activation, % at 2 µM. 360,000 compounds, 0.18% hits; in the data active = activation above about 30%; note: 0% is about no effect
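Agonist-mode FDSS calcium read (Ex 480/Em 530, 1 s cycles) in 1536-well TRHR cells with fluo-8 dye, after 10-cycle baseline and 23 nL compound addition; TRH at EC20 (10 nM final) added afterwards for the enhancer phase.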
TRHR enhancer – qHTS for Small Molecule Agonists and Allosteric Enhancers of Human TRH Receptor: Primary Screen for Enhancers; TRHR cells, fluo-8 calcium fluorescence, EC20 TRH enhancement; enhancement, % at 2 µM; 360,000 compounds, 0.66% hits; in the data active = enhancement above about 30%; note: 0% is about no effect
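Enhancer read-out: after compound pinning and an initial kinetic agonist-mode read, an EC20 of TRH (10 nM final) was injected and fluo-8 calcium signal (Ex 480/Em 530) followed at 1 s/cycle for 100 cycles in TRHR-expressing cells.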
hERG WT inh – qHTS for Inhibitors of KCHN2 3.1: Wildtype qHTS | activity change, % at 1.84 µM | 340,000 compounds, 0.37% hits | U2OS, BacMam KCNH2, thallium flux FluxOr; hits give low values | AID 720551, 2013 | Voltage-gated inwardly rectifying potassium channel KCNH2 (Homo sapiens), Q12809;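 active = maximum activity change below -70%; inconclusive = maximum activity change between -70% and -50%; inactive = maximum activity change above -50%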; note: % is set by controls: 0 for no effect and ±100 for the full control effect
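U2OS cells were transduced with wild-type KCNH2 virus (2.03 x 10^8 / mL) for 4 h at room temperature, then cultured overnight at 37 C. Thallium flux was read with FluxOr dye. Rate constants were normalized to DMSO controls.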
KCNH2 3.1 block – qHTS for Inhibitors of KCHN2 3.1: Mutant qHTS | Potassium voltage-gated channel subfamily H member 2, brain isoform KCNH2 3.1 (human) | U2OS KCNH2 3.1, thallium flux FluxOr; hits give low values | activity change, % (tested at about 1.8 µM) | 340,000 compounds, 0.95% hits;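 active = maximum activity change below -70%; inconclusive = maximum activity change from -70% to -50%; inactive = maximum activity change above -50%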;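 note: thallium influx rate constant from kinetic fluorescence after stimulation buffer; % is set by controls: 0 for no effect and ±100 for the full control effect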
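U2OS cells transduced with KCNH2 3.1 mutant virus (1.77 x 10^8 /mL, 4 h), plated overnight at 37 C, loaded 45 min with FluxOr dye plus Red40 quencher. Thallium flux rate constant from kinetic reads after stimulation buffer, normalised to controls.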
Active calls of the source: *; ? = inconclusive; nt = no result given. The list is not random: actives were taken first. Their share in the collection is about 1.7%.

SMILES | TRPML1 agonist | TRPML1 blocker | TRHR ag | TRHR enhancer | hERG WT inh | KCNH2 3.1 block
CCOC(=O)/C(C#N)=C/C=C1\C=Cc2ccccc2N1CC | 1 | 13 | 5 | -3 | 1 | -3
CC(=O)c1cccc(OCC(O)CNCCc2ccc(Cl)cc2)c1 (centres undefined) | 1 | 11 | 1 | 2 | 1 | -29
Cc1ccc(OCCCN2CCOCC2)c([N+](=O)[O-])c1 | -1 | 20 | 1 | 31* | -4 | -16
CC(=O)Nc1nnc(CCS(=O)(=O)c2ccc(C)cc2)s1 | 0 | 5 | nt | nt | -3 | -15
C#CCn1c(=NC(=O)c2sc3ccccc3c2Cl)sc2cc(S(N)(=O)=O)ccc21 | 0 | -21 | 1 | -3 | -10 | -4
O=C(C1CCC(=O)N(C2CCCC2)C1)N1CCN(Cc2cccc(Cl)c2)CC1 (centres undefined) | 0 | 2 | -1 | 7 | -3 | 3
COc1ccc(CC(=O)OCC(=O)NC(=O)NC2CCCCC2)cc1 | 5 | -5 | 0 | 39* | -1 | 1
O=C(NCc1nc2ccccc2[nH]1)C1=C[C@@H](C2CCCCC2)C[C@@H](OCCCCO)O1 | -1 | 20 | -1 | 1 | 10 | -75*
COc1ccc(CNc2nc3c(-c4ccc(C)cc4)nnn3c3ccccc23)cc1 | -1 | 6 | 0 | 44* | nt | nt
CCCCCCN1C=CC(=C/C=C(\C#N)C(=O)OCC)C=C1 | 60* | -12 | 165* | 31* | -11 | -26
CC(C)CCN1C(Nc2ccccc2)=NC[C@@H]1CC(C)C | -1 | 7 | 1 | -6 | 11 | 10
O=C(NNC(=O)C1[C@H]2CCCC[C@@H]12)NC1CCCCC1 (some centres undefined) | 0 | 6 | 0 | 5 | nt | -76*
Nc1cccc2c1C(=O)N(C(=O)/C=C/c1cccc(Br)c1)C2=O | 0 | 6 | -1 | 1 | 0 | -17
CCNc1nc(N2CCCN(C)CC2)nc2cc(OC)c(OC)cc12 | 0 | nt | nt | nt | nt | nt
COc1ccccc1CN1C(=O)CN(C2CCCCCC2)C(=O)C1c1ccc(C)cc1 (centres undefined) | 0 | 6 | -1 | -5 | nt | nt
CC(=O)Nc1ccc(NC(=O)C(C)OC(=O)/C(C#N)=C/c2ccc(N(C)C)cc2)cc1 (centres undefined) | 26 | 3 | 24 | -2 | -6 | 17
CCOc1ccc(C(=O)Nc2cccc(-c3cc4ccccc4oc3=O)c2)cc1[N+](=O)[O-] | -1 | -4 | 1 | -6 | ? | -93*
O=C(N=Nc1c(O)[nH]c2ccc([N+](=O)[O-])cc12)c1ccccc1Cl | -1 | -6 | 0 | -2 | -2 | -7
Cc1cc(C)n2c(SCC(C)C)nnc2n1 | 1 | 6 | 0 | 33* | 1 | -9
CCc1nc2ccc(C(=O)NCCN3CCNC3=O)cn2c1N(CCC(C)C)CCN(C)C | 0 | nt | nt | nt | nt | nt
COc1ccc(OC)c(C(=O)c2coc3ccc(O)cc23)c1 | 0 | 5 | -1 | 40* | -14 | 1
COc1ccc(-c2nc(Cn3c(SCc4ccccc4F)nc4ccncc43)c(C)o2)cc1 | 0 | 9 | 2 | -6 | 11 | -109*
Cc1ccc2c(CN3CCN(Cc4ccccc4)CC3)cc(=O)oc2c1 | 3 | -14 | -2 | 1 | -86* | -108*
COC(=O)c1ccc(S(N)(=O)=O)o1 | -1 | 22 | 1 | 0 | -2 | 0
N#Cc1ccccc1NC(=O)CSc1cn[nH]n1 | 0 | 3 | -2 | 0 | 1 | 7
SMILES | TRPML1 agonist | TRPML1 blocker | TRHR ag | TRHR enhancer | hERG WT inh | KCNH2 3.1 block
CCC(C)CCN1C(Nc2ccccc2)=NC[C@@H]1Cc1ccccc1 (some centres undefined) | -1 | 5 | 1 | -9 | 67 | -49
COc1cc(OC)c2c(-c3ccccc3)cc(=O)oc2c1C(CC(=O)N1CCN(c2ccccc2)CC1)c1ccc2c(c1)OCO2 (centres undefined) | nt | nt | 0 | -7 | nt | nt
O=C(/C=C/c1cn(CC(O)CN2CCOCC2)c2ccccc12)c1cccs1 (centres undefined) | nt | nt | 32* | 0 | nt | nt
CCN(CC)CCCN(C(=O)c1ccc(OC)cc1)c1nc(-c2ccc(OC)cc2)cs1 | 0 | -3 | 5 | 3 | ? | -95*
CN1C(=O)/C(=C\c2ccc(N(C)C)cc2)OC1=S | 82* | -7 | 203* | 8 | -101* | -23
O=C(Cn1c(SCc2ccccc2F)nc2cccnc21)Nc1ccc(F)c(Cl)c1 | 0 | 8 | 1 | 36* | nt | nt
COc1c(C)cc(C(=O)C2CCCN(Cc3c(C)n(C)n(-c4ccccc4)c3=O)C2)cc1C (centres undefined) | -1 | -6 | 0 | -7 | 2 | ?
Cc1sc(NC(=O)C2CCCCC2)c(C#N)c1-c1ccccc1 | 83* | -14 | 0 | 5 | -6 | -19
O=C1CSC(c2ccccc2)N1Cc1ccccc1 (centres undefined) | nt | nt | 0 | -8 | nt | nt
Cc1nnc2ccc(-c3cccc(NS(=O)(=O)c4ccccc4Cl)c3)nn12 | 0 | -5 | 0 | 36* | -1 | 2
O=C(O)c1ccccc1N=Nc1c(O)[nH]c2ccc([N+](=O)[O-])cc12 | 0 | 9 | 2 | 10 | -3 | -127*
O=C(NCc1ccco1)c1ccc2c(c1)N(Cc1ccccc1)C(=O)CS2=O (centres undefined) | 1 | 1 | 1 | 1 | 3 | 2
COc1ccc(NC(=O)c2ccc3ncsc3c2)cc1 | 1 | -14 | -1 | 35* | 9 | -4
O=C(NCc1ccc(F)cc1)C1CCCN1S(=O)(=O)c1cccc2nsnc12 (centres undefined) | -1 | 1 | 0 | -1 | -251* | 6
Cc1ccc(C(=O)N(Cc2cccs2)C2CCS(=O)(=O)C2)cc1 (centres undefined) | 0 | -4 | 0 | 5 | -1 | 33
Cc1ccc(S(=O)(=O)N2CCOCC2)cc1C(=O)NCCCn1ccnc1 | 0 | 21 | 1 | 14 | -90* | -11
CCCN1CCC(=O)N(C(CSc2ccc(OC)cc2)c2ccccc2)CC1 (centres undefined) | 0 | -6 | nt | nt | nt | nt
